Results from PubChem BioAssay (EPA / NIEHS).
Results filed as inconclusive are left out. Active and inactive are the calls of the source. How the source made its calls, unless noted: active means hit-call score of the fitted dose curve at least 0.9, where 1 is the maximum; inconclusive means response in the unintended direction; inactive means score below 0.9.

Tests used:
[1] = read-out: alkyl and aryl transferase (GSTA2), GSTA2 (gene 2939); assay: CLD_GSTA2_24hr: CellzDirect (CLD) Gene Expression Assay for alkyl and aryl transferase (GSTA2) at 24 hours (AID 2283693)
Outline: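 GSTA2 transcript levels were quantified by quantitative nuclease protection assay in primary human hepatocytes 24 h after daily dosing with fresh solutions at multiple concentrations; 0.2% DMSO vehicle as baseline, cytotoxicity flagged morphologically.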

[2] = read-out: ABC Transporter (ABCB1), ABCB1 (gene 5243); assay: CLD_ABCB1_48hr: CellzDirect (CLD) Gene Expression Assay for ABC Transporter (ABCB1) at 48 hours (AID 2283695);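 on AC50: potency for induction meaning increase of mRNA over DMSO vehicle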
Outline: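 ABCB1 mRNA was measured by quantitative nuclease protection assay (chemiluminescence) 48 h after dosing. Human hepatocyte cultures from two separate donors received fresh dosing solutions daily for two days, with 0.2% DMSO as vehicle. Positive-direction fit against DMSO.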

[3] = read-out: glucuronosyltransferase (UGT1A1), UGT1A1 (gene 54658); assay: CLD_UGT1A1_24hr: CellzDirect (CLD) Gene Expression Assay for glucuronosyltransferase (UGT1A1) at 24 hours (AID 2283696)
Outline: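 UGT1A1 transcript induction was measured by quantitative nuclease protection assay (chemiluminescence) in human hepatocyte cultures 24 h after daily fresh dosing, with 0.2% DMSO as vehicle and baseline.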

[4] = read-out: ABC Transporter (ABCB11), ABCB11 (gene 8647); assay: CLD_ABCB11_48hr: CellzDirect (CLD) Gene Expression Assay for ABC Transporter (ABCB11) at 48 hours (AID 2283697)
Outline: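 Induction of ABCB11 mRNA relative to 0.2% DMSO, measured at 48 h by qNPA chemiluminescence. Cultured human hepatocytes (two donors) received fresh dosing solutions at several concentrations on two consecutive days.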

[5] = read-out: Cytochrome P450 3A4 (Homo sapiens) (UniProt P08684); assay: CLD_CYP3A4_48hr: CellzDirect (CLD) Gene Expression Assay for xenobiotic metabolism (CYP3A4) at 48 hours (AID 2283698)
Outline: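 CYP3A4 induction read by qNPA chemiluminescence after 48 h, with fresh dosing solutions on consecutive days, in cultured human hepatocytes (two donors). Vehicle 0.2% DMSO as baseline; microscopy-based cytotoxicity annotated yes/no alongside data.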

[6] = read-out: Cytochrome P450 2B6 (Homo sapiens) (UniProt P20813); assay: CLD_CYP2B6_48hr: CellzDirect (CLD) Gene Expression Assay for xenobiotic metabolism (CYP2B6) at 48 hours (AID 2283699);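 further: actives raise transcript level above DMSO so potency reflects induction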
Outline: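 CYP2B6 transcript induction, read by quantitative nuclease protection (S1 digestion, chemiluminescent detection) 48 h after dosing, is fitted upward against 0.2% DMSO. Cultured human liver primary cells, two donor preparations, received fresh chemical daily over multiple concentrations.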

[7] = read-out: Cytochrome P450 2C9 (Homo sapiens) (UniProt P11712); assay: CLD_CYP2C9_48hr: CellzDirect (CLD) Gene Expression Assay for xenobiotic metabolism (CYP2C9) at 48 hours (AID 2283701; active means hit-call score of the fitted dose curve at least 0.9, where 1 is the maximum; inactive means score below 0.9)
Outline: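 mRNA level measured by quantitative nuclease protection (S1 digestion, chemiluminescent detection) in lysates of human primary hepatocytes exposed 48 h with daily re-dosing. Induction fitted positively versus 0.2% DMSO; morphology-based cytotoxicity flagged yes/no.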

[8] = read-out: xenobiotic metabolism (CYP1A2), CYP1A2 (gene 1544); assay: CLD_CYP1A2_48hr: CellzDirect (CLD) Gene Expression Assay for xenobiotic metabolism (CYP1A2) at 48 hours (AID 2283703)
Outline: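 Cytotoxicity was flagged yes/no from morphology, while CYP1A2 transcript induction was detected by qNPA chemiluminescence after a 48-hour exposure. Human primary hepatocyte cultures from separate donors received fresh dosing solutions daily over two days, with 0.2% DMSO as vehicle and baseline.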

[9] = read-out: Broad substrate specificity ATP-binding cassette transporter ABCG2 (Homo sapiens) (UniProt Q9UNQ0); assay: CLD_ABCG2_48hr: CellzDirect (CLD) Gene Expression Assay for ABC Transporter (ABCG2) at 48 hours (AID 2283704)
Outline: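 ABCG2 transcript measured at 48 h by quantitative nuclease protection (chemiluminescent) and fitted for increase relative to 0.2% DMSO. Hepatocyte cultures from separate donors got fresh compound daily over two days; morphology annotated cytotoxicity.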

[10] = read-out: xenobiotic metabolism (CYP1A1), CYP1A1 (gene 1543); assay: CLD_CYP1A1_48hr: CellzDirect (CLD) Gene Expression Assay for xenobiotic metabolism (CYP1A1) at 48 hours (AID 2283705)
Outline: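 CYP1A1 transcript measured by quantitative nuclease protection (chemiluminescent) 48 h after two daily treatments of human hepatocyte cultures, versus 0.2% DMSO. Morphology-based cytotoxicity flags accompany data; two donor preparations used.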

[11] = read-out: organic anion transporter (SLCO1B1), SLCO1B1 (gene 10599); assay: CLD_SLCO1B1_48hr: CellzDirect (CLD) Gene Expression Assay for organic anion transporter (SLCO1B1) at 48 hours (AID 2283707)
Outline: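 SLCO1B1 transcript quantified by qNPA with chemiluminescent readout after 48 h of once-daily chemical exposure. Cultured human primary hepatocytes came from two donors, with 0.2% DMSO vehicle; positive-direction fitting against DMSO, cytotoxicity flagged by morphology.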

[12] = read-out: alkyl and aryl transferase (GSTA2), GSTA2 (gene 2939); assay: CLD_GSTA2_48hr: CellzDirect (CLD) Gene Expression Assay for alkyl and aryl transferase (GSTA2) at 48 hours (AID 2283708);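 further: active means mRNA induction above DMSO vehicle baseline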
Outline: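 GSTA2 mRNA quantified by qNPA chemiluminescence in human primary hepatocyte lysates after 48 h of daily fresh chemical dosing. Increases fitted against 0.2% DMSO vehicle baseline; cytotoxicity from morphology annotated yes/no.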

[13] = read-out: sulfotransferase (SULT2A), SULT2A1 (gene 6822); assay: CLD_SULT2A_48hr: CellzDirect (CLD) Gene Expression Assay for sulfotransferase (SULT2A) at 48 hours (AID 2283710);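 further: hits raise SULT2A1 transcript above the 0.2% DMSO vehicle baseline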
Outline: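 SULT2A1 transcript measured by qNPA chemiluminescence in human primary hepatocyte cultures after 48 h, with fresh dosing solutions on two consecutive days; gain-of-signal fitting against 0.2% DMSO vehicle; cytotoxicity annotated from phase-contrast morphology.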

[14] = read-out: Cytochrome P450 2C19 (Homo sapiens) (UniProt P33261); assay: CLD_CYP2C19_48hr: CellzDirect (CLD) Gene Expression Assay for xenobiotic metabolism (CYP2C19) at 48 hours (AID 2283700);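 further: fitted upward so actives raise CYP2C19 mRNA above the 0.2% DMSO vehicle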
Outline: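 CYP2C19 mRNA induction read by chemiluminescent quantitative nuclease protection assay after 48 h, with fresh compound added daily for two days to cultured human liver hepatocytes. Activity fitted upward against 0.2% DMSO vehicle.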

[15] = read-out: glucuronosyltransferase (UGT1A1), UGT1A1 (gene 54658); assay: CLD_UGT1A1_48hr: CellzDirect (CLD) Gene Expression Assay for glucuronosyltransferase (UGT1A1) at 48 hours (AID 2283709);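 further: actives increase expression relative to DMSO so potency refers to induction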
Outline: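 Quantitative nuclease protection assay (chemiluminescent) for UGT1A1 mRNA at 48 h in human hepatocyte cultures from two donors, redosed daily with fresh solutions. Induction fitted relative to 0.2% DMSO; phase-contrast morphology annotated cytotoxicity.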

[16] = CLD_ACTIN_48hr: CellzDirect (CLD) Gene Expression Assay for Baseline Control (Actin) at 48 hours (AID 2283702)
Outline: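 Background-control actin mRNA read by qNPA chemiluminescence at 48 h. Human hepatocyte cultures from two donors received fresh multi-concentration chemical doses daily for two days; 0.2% DMSO served as vehicle baseline.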

[17] = read-out: Glyceraldehyde-3-phosphate dehydrogenase (Homo sapiens) (UniProt P04406); assay: CLD_GAPDH_48hr: CellzDirect (CLD) Gene Expression Assay for Baseline Control (Glyceraldehyde 3-phosphate dehydrogenase) at 48 hours (AID 2283706);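 further: active means higher GAPDH mRNA than DMSO vehicle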
Outline: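 GAPDH baseline-control readout: qNPA chemiluminescent mRNA quantitation in human liver primary cells 48 h after daily dosing on two consecutive days, vehicle 0.2% DMSO; gain of signal fitted against DMSO, cytotoxicity flagged by phase-contrast morphology.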

[18] = read-out: sulfotransferase (SULT2A), SULT2A1 (gene 6822); assay: CLD_SULT2A_24hr: CellzDirect (CLD) Gene Expression Assay for sulfotransferase (SULT2A) at 24 hours (AID 2283694)
Outline: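 mRNA is measured by qNPA: probe hybridisation, S1 nuclease digestion, chemiluminescence, in lysates from human primary hepatocytes harvested 24 h after daily dosing. Vehicle was 0.2% DMSO. Phase-contrast microscopy flagged cytotoxicity (yes/no).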

Measured: AC50

Sequence of Cytochrome P450 2C19 (Homo sapiens) (P33261 whole entry, looked up): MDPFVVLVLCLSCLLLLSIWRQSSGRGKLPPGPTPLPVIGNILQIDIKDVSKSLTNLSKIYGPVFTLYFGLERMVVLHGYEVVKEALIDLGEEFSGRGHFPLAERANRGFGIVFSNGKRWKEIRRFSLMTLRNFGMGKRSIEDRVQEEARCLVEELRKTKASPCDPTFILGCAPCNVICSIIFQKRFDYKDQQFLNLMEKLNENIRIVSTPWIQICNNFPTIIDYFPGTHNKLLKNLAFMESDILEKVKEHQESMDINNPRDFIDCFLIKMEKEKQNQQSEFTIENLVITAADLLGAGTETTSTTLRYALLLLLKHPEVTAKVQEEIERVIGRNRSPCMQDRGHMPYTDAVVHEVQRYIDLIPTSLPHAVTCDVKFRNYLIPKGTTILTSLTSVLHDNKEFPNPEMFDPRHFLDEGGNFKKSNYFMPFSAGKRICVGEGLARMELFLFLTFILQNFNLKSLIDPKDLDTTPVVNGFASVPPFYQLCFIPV
Sequence of Cytochrome P450 3A4 (Homo sapiens) (P08684 whole entry, looked up): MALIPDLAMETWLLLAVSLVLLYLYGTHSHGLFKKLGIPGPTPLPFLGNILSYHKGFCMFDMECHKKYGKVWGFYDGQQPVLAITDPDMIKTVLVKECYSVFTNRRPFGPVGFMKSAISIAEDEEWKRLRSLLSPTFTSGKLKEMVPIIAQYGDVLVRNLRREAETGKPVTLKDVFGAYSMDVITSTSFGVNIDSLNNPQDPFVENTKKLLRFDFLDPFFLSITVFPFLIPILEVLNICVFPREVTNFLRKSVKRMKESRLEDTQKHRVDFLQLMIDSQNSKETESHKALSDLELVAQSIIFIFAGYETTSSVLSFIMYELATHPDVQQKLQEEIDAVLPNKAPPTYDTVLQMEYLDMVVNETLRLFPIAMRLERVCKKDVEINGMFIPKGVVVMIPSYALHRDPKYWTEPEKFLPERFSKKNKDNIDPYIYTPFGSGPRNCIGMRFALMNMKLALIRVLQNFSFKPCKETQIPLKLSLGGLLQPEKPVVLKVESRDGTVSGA
Sequence of Broad substrate specificity ATP-binding cassette transporter ABCG2 (Homo sapiens) (Q9UNQ0 whole entry, looked up): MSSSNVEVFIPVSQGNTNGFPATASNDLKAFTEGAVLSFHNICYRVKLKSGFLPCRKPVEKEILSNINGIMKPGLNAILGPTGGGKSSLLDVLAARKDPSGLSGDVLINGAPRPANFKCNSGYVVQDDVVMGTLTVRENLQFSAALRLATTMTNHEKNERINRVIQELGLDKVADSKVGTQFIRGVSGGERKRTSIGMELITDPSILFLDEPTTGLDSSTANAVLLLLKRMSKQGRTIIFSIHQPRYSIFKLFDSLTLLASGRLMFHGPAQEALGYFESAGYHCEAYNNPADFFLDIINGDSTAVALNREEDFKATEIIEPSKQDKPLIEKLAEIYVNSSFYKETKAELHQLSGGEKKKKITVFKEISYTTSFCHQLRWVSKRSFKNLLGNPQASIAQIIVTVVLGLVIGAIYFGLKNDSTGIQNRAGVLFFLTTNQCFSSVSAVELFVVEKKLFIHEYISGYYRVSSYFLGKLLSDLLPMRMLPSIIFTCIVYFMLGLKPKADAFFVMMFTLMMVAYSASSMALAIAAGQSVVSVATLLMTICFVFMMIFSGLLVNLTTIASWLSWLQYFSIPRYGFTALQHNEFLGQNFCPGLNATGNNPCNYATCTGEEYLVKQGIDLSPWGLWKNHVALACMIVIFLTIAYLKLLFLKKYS
Sequence of Glyceraldehyde-3-phosphate dehydrogenase (Homo sapiens) (P04406 whole entry, looked up): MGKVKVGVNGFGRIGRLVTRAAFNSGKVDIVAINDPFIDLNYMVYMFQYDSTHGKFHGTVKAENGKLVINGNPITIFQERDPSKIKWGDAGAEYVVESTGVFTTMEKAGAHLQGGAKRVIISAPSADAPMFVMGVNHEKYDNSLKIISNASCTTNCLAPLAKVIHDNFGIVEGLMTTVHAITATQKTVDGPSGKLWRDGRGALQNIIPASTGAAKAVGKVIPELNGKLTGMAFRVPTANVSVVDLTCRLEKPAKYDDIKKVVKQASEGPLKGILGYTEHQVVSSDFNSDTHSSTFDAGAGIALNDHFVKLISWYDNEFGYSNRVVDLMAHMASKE

COP(=S)(OC)SCn1nnc2ccccc2c1=O
active: [3] 9.43 µM | [5] 12.8 µM | [6] 4.19 µM | [8] 0.409 µM | [10] 1.36 µM
inactive: [1] | [2] | [4] | [7] | [9] | [11] | [12] | [13]

CCOC(=O)C(C)OC(=O)c1cc(Oc2ccc(C(F)(F)F)cc2Cl)ccc1[N+](=O)[O-] (stereo not drawn)
active: [3] 2.46 µM | [5] 5.01 µM | [6] 20 µM | [8] 20 µM | [10] 20 µM | [15] 7 µM | [13] 4.61 µM
inactive: [14]

CSC(=O)c1c(C(F)F)nc(C(F)(F)F)c(C(=O)SC)c1CC(C)C
active: [5] 0.645 µM | [8] 6.64 µM | [10] 20 µM | [12] 11.8 µM
inactive: [1] | [2] | [3] | [7] | [9] | [11] | [15] | [13]

CCCCC(O)(Cn1cncn1)c1ccc(Cl)cc1Cl (stereo not drawn)
inactive: [3] | [7] | [16] | [9] | [12] | [13]
active: [2] 31.9 µM | [5] 1.89 µM | [8] 3.97 µM | [10] 20 µM

CCOP(=S)(OCC)Oc1nc(Cl)n(C(C)C)n1
active: [3] 0.652 µM | [5] 2.52 µM | [6] 0.427 µM | [8] 5.78 µM | [10] 5.35 µM
inactive: [1] | [2] | [7] | [12] | [13]

COc1cc(Cl)c(OC)cc1Cl
active: [6] 0.0752 µM | [10] 3.97 µM
inactive: [1] | [3] | [5] | [14] | [8] | [9] | [17] | [11] | [12] | [13]

CCC(C)n1c(=O)[nH]c(C)c(Br)c1=O (stereo not drawn)
inactive: [5] | [15] | [13]
active: [6] 3.28 µM | [8] 11.8 µM | [10] 8.72 µM

COC(=O)N(C(=O)N1CO[C@@]2(C(=O)OC)Cc3cc(Cl)ccc3C2=N1)c1ccc(OC(F)(F)F)cc1
inactive: [1] | [3] | [13]
active: [5] 5.15 µM | [8] 4.25 µM | [10] 2.72 µM

COCC(C)N(C(=O)CCl)c1c(C)csc1C (stereo not drawn)
inactive: [1] | [2] | [3] | [4] | [9] | [10] | [17] | [11]
active: [6] 5.14 µM | [12] 32.1 µM

CCN(CC)C(=O)C(C)Oc1cccc2ccccc12 (stereo not drawn)
inactive: [18] | [2] | [3] | [14] | [7] | [11] | [12]
active: [5] 3.72 µM | [8] 5.76 µM | [10] 27.9 µM | [13] 33 µM
